Results on 20 compounds are retold here after PubChem BioAssay (Tox21).

Assay [1] in a line: qHTS assay for small molecules that induce genotoxicity in human embryonic kidney cells expressing luciferase-tagged ATAD5 (AID 651632). Further: on the % scale 0 is the no-effect control and ±100 the full control effect; nearly all actives have a fitted effect of over 15% in size. As to conditions: HEK293T ATAD5-luciferase induction, 16 h; series mostly up to 83.3 µM. In short, it runs like this:
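HEK293T cells carrying a luciferase reporter tagged to ATAD5 were exposed to compound or DMSO vehicle for 16 hr at 37C, 5% CO2. Amplite was added, and after 30 min at room temperature luciferase activity was read as a marker of ATAD5 induction.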

The nature of assay [2]: qHTS assay for small molecule agonists of the p53 signaling pathway - cell viability (AID 651633; calls by dose curve; further: nearly all actives have a fitted effect of over 30% in size; further: potency means the concentration at half of the fitted maximal effect). As to conditions: p53RE-bla HCT-116 viability, ATP luminescence, 16 h; series mostly up to 83.3 µM. In short, it runs like this:
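p53RE-bla cells were treated with compound for 16 hours at 37 C. Cytotoxicity was then measured as CellTiter-Glo luminescence after 30 min at room temperature.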

A short description of assay [3]: qHTS assay for small molecules that induce genotoxicity in human embryonic kidney cells expressing luciferase-tagged ATAD5 - cell viability (AID 651634; calls by dose curve; further: nearly all actives have a fitted effect of over 25% in size; further: potency means the concentration at half of the fitted maximal effect). The following applies: HEK293T ATAD5-luc cells viability, CellTiter-Fluor, 15.5 h; series mostly up to 83.3 µM. Put shortly: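 HEK293T cells expressing luciferase-tagged ATAD5 were exposed to compound or DMSO for 15.5 hr at 37C, 5% CO2. Viability was then read as live-cell protease activity by CellTiter-Fluor fluorescence after 30 min at 37C.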

Assay [4] in a line: qHTS assay for small molecule disruptors of the mitochondrial membrane potential - cell viability (AID 720634; calls by dose curve; further: nearly all actives have a fitted effect of over 20% in size; further: potency means the concentration at half of the fitted maximal effect). As to conditions: HepG2 viability, ATP luminescence (CellTiter-Glo), 1 h; series mostly up to 83.2 µM. In short, it runs like this: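 HepG2 cells seeded overnight at 37 C, then exposed to compound or DMSO for 1 hr at 37 C, 5% CO2. m-MPI dye added, then CellTiter-Glo for 30 min at room temperature; viability read as ATP luminescence.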

A short description of assay [5]: qHTS assay for small molecule disruptors of the mitochondrial membrane potential (AID 720635). Further: potency means the concentration at half of the fitted maximal effect. As to conditions: HepG2 mitochondrial membrane potential, Mito-MPS dye ratio; series mostly up to 83.2 µM. Put shortly:
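HepG2 cells exposed to compound 1 hr at 37C, then Mito-MPS dye 30 min. Ratio read of aggregate (540/590 nm) versus monomer (490/535 nm) fluorescence.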

A short description of assay [6]: qHTS assay to test for compound auto fluorescence at 590 nm (red) in HepG2 cells (AID 720674). Further: on the % scale 0 is the no-effect control and ±100 the full control effect. The following applies: HepG2 autofluorescence, red 540/590 nm, 1 h; series mostly up to 91.3 µM. Put shortly:
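Seeding: 2,000 HepG2 cells/well, MEM/10% FBS, overnight 37 C. Dosing: compound vs DMSO. Incubation: 1 hr, 37 C, 5% CO2. Read: fluorescence 540 ex/590 em, Rose Bengal sodium as red reference.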

Assay [7] can be described thus: qHTS assay to test for compound auto fluorescence at 535 nm (green) in HepG2 cells (AID 720675). Further: potency means the concentration at half of the fitted maximal effect. On fluorescence, % of fluorescein control: on the % scale 0 is the no-effect control and ±100 the full control effect. The following applies: green autofluorescence 485/535 nm, 1 h; series mostly up to 91.3 µM.
The nature of assay [8]: qHTS assay to test for compound auto fluorescence at 460 nm (blue) in HEK293 cells (AID 720678). Further: on the % scale 0 is the no-effect control and ±100 the full control effect. The following applies: blue autofluorescence 405/460 nm; series mostly up to 91.3 µM. Put shortly:
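Blue-channel (Ex/Em 405/460 nm) intensity measured in HEK293 cultures after overnight compound exposure at 37C; signal expressed relative to triamterene. Cells plated 2,000 per well in 10% dialyzed FBS medium and allowed 4-5 hr to attach.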

Assay [9] can be described thus: qHTS assay to test for compound auto fluorescence at 590 nm (red) in HEK293 cells (AID 720679). Further: on the % scale 0 is the no-effect control and ±100 the full control effect. As to conditions: red autofluorescence 540/590 nm; series mostly up to 91.3 µM. In short, it runs like this:
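Red-channel autofluorescence (Ex/Em 540/590 nm; Rose Bengal sodium reference) was measured after overnight 37C, 5% CO2 exposure of attached HEK293 cells, 2,000 per well in medium with 10% dialyzed FBS.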

Assay [10] in a line: qHTS assay for small molecule agonists of the p53 signaling pathway (AID 651631; calls by dose curve; further: potency means the concentration at half of the fitted maximal effect; nearly all actives have a fitted effect of over 15% in size). The following applies: HCT-116 p53RE-bla reporter, beta-lactamase FRET ratio, 16 h; series mostly up to 73.3 µM. Put shortly: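 Testing took place in human colorectal HCT-116 cells with stable p53RE-driven beta-lactamase. After 16 h of compound exposure at 37 °C, a FRET substrate was added and fluorescence recorded 2 h later.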

Structures are written as SMILES. Where “and” joins values, the source holds several entries; their conditions need not be identical. Identical values can stand only once. Values without a mark were called inactive. Results filed as inconclusive are left out. Calls of active or inactive are those of the source. Unless noted, the call rests on the fitted dose curve; in most records, active means well fitted curve in the direction sought with a large enough effect in the repeat runs; inconclusive means weak or mixed curves; inactive means no such curve, though single readings can be large; an effect the other way counts as inactive or inconclusive.

Regarding `CCC(N)(CO)CO`, the Potency entry in [1], in assay [2], in [3], in assay [4], in assay [5] and in assay [6] was “inactive” each time. The Potency entry in assay [7], in [8] and in [9] was “inactive” in each case.
On to `CCCC(=O)OC[C@@H](OC(=O)CCC)[C@@H](OC(=O)CCC)[C@H](Cn1c2nc(=O)[nH]c(=O)c-2nc2cc(C)c(C)cc21)OC(=O)CCC`, for which the Potency entry in assay [1], in assay [2], in assay [3], in assay [4], in [6] and in assay [8] was “inactive” throughout. Also, the Potency entry in [9] was “inactive”. For the same compound, the figures for the Potency in assay [5] and in [7] were 6.99 µM (active) and 8.91 µM (active), respectively.
`CCc1cc(Cc2cc(CC)cc(C(C)(C)C)c2O)c(O)c(C(C)(C)C)c1`: the Potency entry in [1], in assay [4], in assay [6], in assay [7], in assay [8] and in assay [9] was “inactive” throughout. The Potency is 10.9 µM (active) in assay [2], 61.1 µM (active) in [3] and 0.864 µM (active) in assay [5].
As for `Cc1cc(C2CCCCC2)n(O)c(=O)c1`, the Potency in assay [10] is 8.04 µM (active); in assay [5], 3.2 µM (active). Further, the Potency result in assay [2], in assay [3] and in assay [4] was “inactive” throughout. Besides, the fluorescence, relative to Rose Bengal in assay [6] was 0.33% [at 18.6 µM]. In assay [7], the fluorescence, % of fluorescein control is -0.0302% [at 18.6 µM]. Also, the fluorescence, % of triamterene in assay [8] is -0.0951% [at 18.6 µM]. Besides, the fluorescence, % of fluorescent control in assay [9] is -0.0357% [at 18.6 µM].
Regarding `CCCCCCCCOC(=O)c1ccc(O)cc1`, the Potency result in assay [1], in assay [2], in [3], in assay [6], in assay [7] and in assay [8] was “inactive” each time. Also, the Potency entry in assay [9] is “inactive”. Also, the figures for the Potency in assay [4] and in [5] were 24.3 µM (active) and 17.2 µM (active), respectively.
Turning to `O=C(c1ccc(O)cc1O)c1ccc(O)cc1O`, the Potency result in assay [1], in assay [2], in assay [3], in assay [4], in assay [6] and in [7] was “inactive” throughout. Further, the Potency result in [8] and in [9] was “inactive” each time. For the same compound, the Potency in assay [5] is 12.2 µM (active) and 7.7 µM (active).
`[Cl][Bi]([Cl])([c]1ccccc1)([c]1ccccc1)[c]1ccccc1`: the Potency is 24.2 µM (active) in assay [10], 21.6 µM (active) in assay [2], 60.8 µM (active) in [3] and 43 µM (active) in assay [5]. The Potency entry in assay [6], in assay [7], in assay [8] and in [9] was “inactive” in each case.
Regarding `CCCCCCCCCCCCCC[P+](CCCC)(CCCC)CCCC` (tested in a mixture with another compound), the Potency entry in assay [1], in assay [6], in assay [7], in assay [8] and in [9] was “inactive” each time. For the same compound, the Potency in assay [2] was 27.5 µM (active); in assay [3], 48.9 µM (active); in assay [4], 61.5 µM (active); in assay [5], 0.69 µM (active).
`O=C1C=CC(=O)N1`: the Potency in [10] was 49.8 µM (active); in assay [4] it was 49.8 µM (active); in [5], 28 µM (active). The Potency entry in assay [1], in assay [6], in [7], in assay [8] and in assay [9] was “inactive” in each case.
On to `Cc1cc(O)c(Cl)c(C)c1Cl`, for which the Potency entry in [1], in assay [6], in assay [7], in [8] and in assay [9] was “inactive” throughout. The Potency is 68.6 µM (active) in assay [2], 61.1 µM (active) in [3], 54.5 µM (active) in [4] and 1.93 µM (active) in assay [5].
For `Cc1cc(O)c(C(C)(C)C)cc1C(C)(C)C`, the Potency result in assay [1], in assay [6], in [7], in assay [8] and in assay [9] was “inactive” throughout. In addition, the Potency is 9.69 µM (active) in assay [2], 15.4 µM (active) in assay [3], 15.4 µM (active) in assay [4] and 0.969 µM (active) in assay [5].
Consider `COc1ccc(C(=O)/C(Br)=C\C(=O)O)cc1`, for which, in [10], the Potency is 10.6 µM (active) and 21.7 µM (active). Moreover, the Potency entry in assay [2], in assay [4], in [5], in assay [6], in assay [7] and in assay [8] was “inactive” in each case. Further, in assay [9], the Potency result is “inactive”.
On to `CCCCCCCCCCn1cc[n+](CCCCCCCCCC)c1C`, for which the Potency entry in assay [1], in [6], in assay [7], in assay [8] and in [9] was “inactive” throughout. The Potency in assay [2] was 68.7 µM (active); in assay [3], 68.7 µM (active); in assay [4], 54.5 µM (active); in assay [5] it was 2.17 µM (active).
Regarding `C1CCCC1`, the Potency result in assay [1], in assay [2], in assay [3], in assay [4], in assay [5] and in [6] was “inactive” each time. Also, the Potency entry in assay [7], in [8] and in [9] was “inactive” each time.
Turning to `CCCCCCCCCCCCCCCCCC[N+](C)(C)Cc1ccccc1`, the Potency result in assay [1], in assay [6], in assay [7], in assay [8] and in [9] was “inactive” each time. Also, the Potency in assay [2] was 24.6 µM (active); in [3] it was 55 µM (active); in assay [4], 69.2 µM (active); in assay [5], 15.5 µM (active).
In the case of `CN(C)c1ccc(SC#N)cc1`, the Potency entry in assay [1], in assay [2], in [3], in assay [4], in assay [6] and in assay [7] was “inactive” throughout. The Potency entry in [8] and in assay [9] was “inactive” each time.
Regarding `Cc1cc(O)c(C(C)(C)C)cc1Sc1cc(C(C)(C)C)c(O)cc1C`, the Potency result in [1], in assay [6], in [7], in assay [8] and in [9] was “inactive” in each case. Moreover, the Potency in assay [2] was 13.7 µM (active); in assay [3], 54.4 µM (active); in assay [4], 61 µM (active).
For the compound `Oc1cc2ccccc2c2ccccc12`, the Potency entry in assay [1], in assay [6], in [7], in assay [8] and in [9] was “inactive” each time. Besides, the Potency in assay [2] is 6.11 µM (active); in [3], 17.2 µM (active); in [4] it was 19.3 µM (active); in assay [5], 0.969 µM (active).
Consider `Cn1cc(C(=O)[C@@H]2CCc3nc[nH]c3C2)c2ccccc21`, for which the Potency result in [1], in assay [2], in assay [3], in assay [4], in [5] and in [6] was “inactive” throughout. The Potency result in assay [7], in [8] and in assay [9] was “inactive” throughout.
Turning to `Clc1ccc2n[nH]nc2c1`, the Potency result in assay [1], in [2], in assay [3], in [4], in assay [6] and in assay [7] was “inactive” in each case. The Potency result in [8] and in [9] was “inactive” each time.
